Legend:
Assay in all cases: thermal shift delta Tm vs DMSO control; higher = stronger stabilization (binding)
Details in all cases: 12.5 µM; protein concentration 2 µM
LOC_OS01G57100-cb003 = tested on: LOC_OS01G57100-cb003
How it was run: (§1)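 Rice kinase domain constructs were expressed in E. coli, purified, and tested by differential scanning fluorimetry with compound added in DMSO. Each well of a 96-well plate held 19.5 μl of 2 μM kinase in 100 mM potassium phosphate pH 7.5, 150 mM NaCl, 10% glycerol and 5 × SYPRO Orange, and fluorescence was read from 25°C to 95°C at 0.05°C/s. The melting temperature shift is the mean of triplicates, taken against protein with DMSO alone after Boltzmann fitting.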

LOC_OS01G60330-cb001 = tested on: LOC_OS01G60330-cb001
How it was run: as §1

LOC_OS01G60700-cb002 = tested on: LOC_OS01G60700-cb002
How it was run: as §1

LOC_OS01G70970-cb002 = tested on: LOC_OS01G70970-cb002
How it was run: as §1

LOC_OS02G07810-cb001 = tested on: LOC_OS02G07810-cb001
How it was run: as §1

LOC_OS02G08530-cb003 = tested on: LOC_OS02G08530-cb003
How it was run: as §1

LOC_OS02G14120-cb001 = tested on: LOC_OS02G14120-cb001
How it was run: as §1

LOC_OS02G17970-cb001 = tested on: LOC_OS02G17970-cb001
How it was run: as §1

LOC_OS02G54510-cb004 = tested on: LOC_OS02G54510-cb004
How it was run: as §1

LOC_OS03G04050-cb001 = tested on: LOC_OS03G04050-cb001
How it was run: as §1

LOC_OS03G12390-cb001 = tested on: LOC_OS03G12390-cb001
How it was run: as §1

LOC_OS03G27990-cb004 = tested on: LOC_OS03G27990-cb004
How it was run: as §1

LOC_OS03G50450-cb001 = tested on: LOC_OS03G50450-cb001
How it was run: as §1

LOC_OS03G50810-cb003 = tested on: LOC_OS03G50810-cb003
How it was run: as §1

LOC_OS04G35114-cb001 = tested on: LOC_OS04G35114-cb001
How it was run: as §1

LOC_OS04G38480-cb003 = tested on: T1, LOC_OS04G38480-cb003
T1 sequence (whole entry): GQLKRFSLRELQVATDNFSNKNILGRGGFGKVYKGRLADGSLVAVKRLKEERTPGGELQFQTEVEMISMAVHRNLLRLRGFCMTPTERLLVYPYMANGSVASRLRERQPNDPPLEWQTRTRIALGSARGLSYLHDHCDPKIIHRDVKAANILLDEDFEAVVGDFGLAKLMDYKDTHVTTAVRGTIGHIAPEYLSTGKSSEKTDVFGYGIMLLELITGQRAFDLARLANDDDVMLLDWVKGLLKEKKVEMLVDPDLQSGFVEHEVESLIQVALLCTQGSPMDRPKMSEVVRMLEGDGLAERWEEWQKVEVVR
How it was run: as §1

LOC_OS04G41100-cb001 = tested on: T2, LOC_OS04G41100-cb001
T2 sequence (whole entry): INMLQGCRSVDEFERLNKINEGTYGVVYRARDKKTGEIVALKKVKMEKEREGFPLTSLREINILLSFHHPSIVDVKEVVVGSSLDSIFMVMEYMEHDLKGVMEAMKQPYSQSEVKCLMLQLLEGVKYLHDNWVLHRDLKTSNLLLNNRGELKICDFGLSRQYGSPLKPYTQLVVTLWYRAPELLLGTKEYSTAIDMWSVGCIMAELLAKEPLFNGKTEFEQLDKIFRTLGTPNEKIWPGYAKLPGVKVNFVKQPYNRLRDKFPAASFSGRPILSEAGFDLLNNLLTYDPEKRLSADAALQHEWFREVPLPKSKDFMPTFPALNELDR
How it was run: as §1

LOC_OS01G63280-cb003 = tested on: LOC_OS01G63280-cb003
How it was run: as §1

LOC_OS02G45750-cb003 = tested on: LOC_OS02G45750-cb003
How it was run: as §1

LOC_OS01G67340-cb003 = tested on: LOC_OS01G67340-cb003
How it was run: as §1

Row | SMILES | thermal shift delta Tm (LOC_OS01G57100-cb003) [°C] | thermal shift delta Tm (LOC_OS01G60330-cb001) [°C] | thermal shift delta Tm (LOC_OS01G60700-cb002) [°C] | thermal shift delta Tm (LOC_OS01G70970-cb002) [°C] | thermal shift delta Tm (LOC_OS02G07810-cb001) [°C] | thermal shift delta Tm (LOC_OS02G08530-cb003) [°C] | thermal shift delta Tm (LOC_OS02G14120-cb001) [°C] | thermal shift delta Tm (LOC_OS02G17970-cb001) [°C] | thermal shift delta Tm (LOC_OS02G54510-cb004) [°C] | thermal shift delta Tm (LOC_OS03G04050-cb001) [°C] | thermal shift delta Tm (LOC_OS03G12390-cb001) [°C] | thermal shift delta Tm (LOC_OS03G27990-cb004) [°C] | thermal shift delta Tm (LOC_OS03G50450-cb001) [°C] | thermal shift delta Tm (LOC_OS03G50810-cb003) [°C] | thermal shift delta Tm (LOC_OS04G35114-cb001) [°C] | thermal shift delta Tm (LOC_OS04G38480-cb003) [°C] | thermal shift delta Tm (LOC_OS04G41100-cb001) [°C] | thermal shift delta Tm (LOC_OS01G63280-cb003) [°C] | thermal shift delta Tm (LOC_OS02G45750-cb003) [°C] | thermal shift delta Tm (LOC_OS01G67340-cb003) [°C]
1 | CC(C)(C)c1cc(/C=C(\C#N)C(N)=S)cc(C(C)(C)C)c1O [Tyrphostin AG 879] | 5.01 | 3.04 | 4.7 | 2.23 | 2.55 | 2.78 | 4.98 | 3.25 | 6.54 | 0.85 | 2.51 | 1 | 0.98 | 2.05 | 1.68 | 2.13 | 1.27 | – | – | –
2 | Cn1cc(C2=C(c3ccc(Cl)cc3Cl)C(=O)NC2=O)c2ccccc21 | 6.65 | 11.5 | 4.75 | 7.16 | 1.24 | 3.23 | 12.5 | 1.77 | 0.82 | 0.78 | 0.98 | 0.26 | 0.6 | 0.67 | 1.64 | 1.13 | 0.96 | 15.7 | 1.02 | –
3 | O=C1c2ccc(Nc3ccc(F)cc3F)cc2CCc2ccc(OC[C@H](O)CO)cc21 [Skepinone-L] | 1.15 | 1.18 | 0.79 | 0.42 | -0.07 | 0.85 | 0.72 | 0.17 | -0.21 | -0.01 | -0.61 | 0.11 | 0.06 | -0.16 | 1.82 | 1.25 | 0.53 | 0.21 | 0.45 | 0.84
4 | O=C(NC(NC(=S)Nc1ccc(F)c([N+](=O)[O-])c1)C(Cl)(Cl)Cl)C(c1ccccc1)c1ccccc1 (configuration not stated) | 4.28 | 8.97 | 3.48 | 1.86 | 3.38 | 2.71 | 2.37 | 3.46 | 1.3 | 1.21 | 1.23 | 0.49 | 0.84 | 1.45 | 1.31 | 3.23 | 0.88 | – | 0.8 | 0.17
5 | COc1cc(C(=O)N2CCC(N3CCN(C)CC3)CC2)ccc1Nc1ncc2c(n1)N(C)c1ccccc1C(=O)N2C | 0.21 | 0.56 | 0.5 | 0.15 | 0.46 | 1.92 | 1.72 | 0.35 | 0.29 | 0.41 | 3.59 | 0.46 | 0.37 | 0.68 | 0.65 | 3.81 | 0.27 | -0.2 | 1.73 | 0.17
6 | COC(=O)N[C@@H](C)CNc1nccc(-c2cn(C(C)C)nc2-c2cc(Cl)cc(NS(C)(=O)=O)c2F)n1 [Encorafenib (LGX818)] | 1.3 | 0.6 | 1.13 | 0.24 | 0.09 | 0.83 | 1.23 | 0.55 | -0.06 | 0.22 | -0.2 | 0.34 | 0.01 | 0.12 | 0.62 | 0.49 | 1.63 | 16.6 | 0.44 | 0.27
7 | CS(=O)(=O)c1cccc(CNc2nc(Nc3ccc4c(c3)CCC(=O)N4)ncc2C(F)(F)F)c1 | 1.78 | 4.37 | 0.7 | 6.42 | 1.43 | 2.07 | 5.48 | 0.72 | 1.28 | 0.17 | 5.43 | 1.28 | 3.56 | 4.21 | 3.71 | 2.37 | 2.51 | 1.3 | 10.4 | 1.2
8 | Cc1nc2c(-c3cnc(N)nc3)nc(N3CCOCC3)nc2n1C(C)C | 1.43 | 0.31 | 1.66 | – | 1.23 | 1.18 | 0.05 | 2.41 | 0.46 | 0.51 | 0.59 | 0.15 | 0.73 | 0.44 | 1.59 | – | – | 0.78 | 0.88 | 0.22

— the supplement of paper PMC9694430
